The text below walks through data of ChEMBL document CHEMBL5724796, “Tm Shift (DSF) assay results for EUbOPEN Chemogenomics Library” (2024).

Each structure is given as a SMILES string.

For orientation: ΔTm means the change in melting temperature against a reference sample.

Common to all, as to conditions: Compound concentration 20.0 uM
The target of assay [1] is Tyrosine-protein kinase ABL1 (Homo sapiens) (UniProt P00519).
For assay [2], the target named is Bromodomain-containing protein 4 (Homo sapiens) (UniProt O60885).
In assay [3] the target is Cyclin-dependent kinase 2 (Homo sapiens) (UniProt P24941).
Assay [4] deals with Casein kinase I isoform delta (Homo sapiens) (UniProt P48730).
Casein kinase I isoform delta (Homo sapiens), sequence (P48730 whole entry, looked up, canonical isoform): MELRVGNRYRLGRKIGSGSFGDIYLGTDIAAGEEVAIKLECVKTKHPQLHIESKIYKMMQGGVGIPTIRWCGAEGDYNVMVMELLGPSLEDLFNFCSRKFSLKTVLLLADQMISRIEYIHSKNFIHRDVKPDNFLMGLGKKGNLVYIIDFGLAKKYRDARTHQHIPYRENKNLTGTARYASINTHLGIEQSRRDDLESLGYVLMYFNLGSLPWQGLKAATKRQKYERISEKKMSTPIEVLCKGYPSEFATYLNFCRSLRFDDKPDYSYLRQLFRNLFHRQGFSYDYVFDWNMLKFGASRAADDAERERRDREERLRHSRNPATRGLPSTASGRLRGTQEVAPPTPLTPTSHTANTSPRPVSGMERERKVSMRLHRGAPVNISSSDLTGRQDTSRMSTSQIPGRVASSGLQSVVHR
In assay [5] the target is Glycogen synthase kinase-3 beta (Homo sapiens) (UniProt P49841).
Glycogen synthase kinase-3 beta (Homo sapiens), sequence (P49841 whole entry, looked up): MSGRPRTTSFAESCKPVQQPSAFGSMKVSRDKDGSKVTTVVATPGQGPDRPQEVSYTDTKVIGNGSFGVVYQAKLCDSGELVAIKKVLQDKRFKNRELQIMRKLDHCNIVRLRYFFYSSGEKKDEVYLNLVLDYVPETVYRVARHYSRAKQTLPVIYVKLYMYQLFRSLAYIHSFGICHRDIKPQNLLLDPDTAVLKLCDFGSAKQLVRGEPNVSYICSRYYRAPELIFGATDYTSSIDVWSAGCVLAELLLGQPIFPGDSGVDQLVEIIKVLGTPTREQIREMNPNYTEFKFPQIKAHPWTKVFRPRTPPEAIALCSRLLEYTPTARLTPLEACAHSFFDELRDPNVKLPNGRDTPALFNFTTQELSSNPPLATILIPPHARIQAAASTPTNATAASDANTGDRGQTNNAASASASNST
Assay [6] has as its target Mitogen-activated protein kinase 1 (Homo sapiens) (UniProt P28482).
Assay [7] deals with T1, Aurora kinase A (Homo sapiens) (UniProt O14965).
T1 sequence (whole entry): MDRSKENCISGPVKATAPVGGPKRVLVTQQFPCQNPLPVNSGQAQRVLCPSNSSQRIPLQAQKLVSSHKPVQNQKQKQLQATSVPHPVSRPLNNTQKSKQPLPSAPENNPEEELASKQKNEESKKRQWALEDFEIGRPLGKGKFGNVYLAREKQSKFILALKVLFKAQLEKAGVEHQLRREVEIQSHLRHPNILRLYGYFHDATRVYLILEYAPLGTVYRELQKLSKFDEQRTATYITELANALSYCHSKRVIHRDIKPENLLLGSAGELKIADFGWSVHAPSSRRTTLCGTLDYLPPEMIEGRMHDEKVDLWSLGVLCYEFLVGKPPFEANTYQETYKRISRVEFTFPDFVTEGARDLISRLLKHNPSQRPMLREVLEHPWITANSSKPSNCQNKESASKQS

The target in assay [8] is T2, Transcription intermediary factor 1-alpha (Homo sapiens) (UniProt O15164).
T2 sequence (whole entry): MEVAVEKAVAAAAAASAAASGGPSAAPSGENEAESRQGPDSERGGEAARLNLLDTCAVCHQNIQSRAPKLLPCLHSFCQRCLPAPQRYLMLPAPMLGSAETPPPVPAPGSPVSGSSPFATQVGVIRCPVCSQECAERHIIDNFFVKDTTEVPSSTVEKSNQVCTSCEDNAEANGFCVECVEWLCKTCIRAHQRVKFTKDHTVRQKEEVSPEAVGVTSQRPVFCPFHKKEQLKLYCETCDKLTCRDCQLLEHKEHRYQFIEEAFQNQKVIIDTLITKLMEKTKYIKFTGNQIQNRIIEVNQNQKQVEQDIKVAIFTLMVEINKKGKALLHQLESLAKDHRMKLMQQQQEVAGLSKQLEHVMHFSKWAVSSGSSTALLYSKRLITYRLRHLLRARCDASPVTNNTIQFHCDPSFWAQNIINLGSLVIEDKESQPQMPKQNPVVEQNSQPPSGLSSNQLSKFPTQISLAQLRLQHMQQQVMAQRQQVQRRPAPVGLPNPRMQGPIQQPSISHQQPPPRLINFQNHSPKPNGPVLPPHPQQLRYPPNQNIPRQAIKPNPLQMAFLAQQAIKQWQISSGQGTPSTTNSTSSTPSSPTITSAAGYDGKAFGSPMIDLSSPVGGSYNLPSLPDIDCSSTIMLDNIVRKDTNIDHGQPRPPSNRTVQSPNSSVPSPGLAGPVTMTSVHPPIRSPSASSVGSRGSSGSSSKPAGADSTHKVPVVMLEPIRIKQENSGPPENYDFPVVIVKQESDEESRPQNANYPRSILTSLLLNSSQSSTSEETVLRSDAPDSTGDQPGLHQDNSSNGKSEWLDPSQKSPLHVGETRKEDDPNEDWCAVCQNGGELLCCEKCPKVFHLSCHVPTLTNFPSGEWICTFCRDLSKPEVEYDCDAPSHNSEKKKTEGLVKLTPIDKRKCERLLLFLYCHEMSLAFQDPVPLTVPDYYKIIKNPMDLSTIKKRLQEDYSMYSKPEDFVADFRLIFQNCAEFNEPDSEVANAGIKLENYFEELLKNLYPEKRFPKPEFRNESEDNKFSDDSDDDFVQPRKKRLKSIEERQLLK

Tyrosine-protein kinase ABL1 (Homo sapiens), sequence (P00519 whole entry): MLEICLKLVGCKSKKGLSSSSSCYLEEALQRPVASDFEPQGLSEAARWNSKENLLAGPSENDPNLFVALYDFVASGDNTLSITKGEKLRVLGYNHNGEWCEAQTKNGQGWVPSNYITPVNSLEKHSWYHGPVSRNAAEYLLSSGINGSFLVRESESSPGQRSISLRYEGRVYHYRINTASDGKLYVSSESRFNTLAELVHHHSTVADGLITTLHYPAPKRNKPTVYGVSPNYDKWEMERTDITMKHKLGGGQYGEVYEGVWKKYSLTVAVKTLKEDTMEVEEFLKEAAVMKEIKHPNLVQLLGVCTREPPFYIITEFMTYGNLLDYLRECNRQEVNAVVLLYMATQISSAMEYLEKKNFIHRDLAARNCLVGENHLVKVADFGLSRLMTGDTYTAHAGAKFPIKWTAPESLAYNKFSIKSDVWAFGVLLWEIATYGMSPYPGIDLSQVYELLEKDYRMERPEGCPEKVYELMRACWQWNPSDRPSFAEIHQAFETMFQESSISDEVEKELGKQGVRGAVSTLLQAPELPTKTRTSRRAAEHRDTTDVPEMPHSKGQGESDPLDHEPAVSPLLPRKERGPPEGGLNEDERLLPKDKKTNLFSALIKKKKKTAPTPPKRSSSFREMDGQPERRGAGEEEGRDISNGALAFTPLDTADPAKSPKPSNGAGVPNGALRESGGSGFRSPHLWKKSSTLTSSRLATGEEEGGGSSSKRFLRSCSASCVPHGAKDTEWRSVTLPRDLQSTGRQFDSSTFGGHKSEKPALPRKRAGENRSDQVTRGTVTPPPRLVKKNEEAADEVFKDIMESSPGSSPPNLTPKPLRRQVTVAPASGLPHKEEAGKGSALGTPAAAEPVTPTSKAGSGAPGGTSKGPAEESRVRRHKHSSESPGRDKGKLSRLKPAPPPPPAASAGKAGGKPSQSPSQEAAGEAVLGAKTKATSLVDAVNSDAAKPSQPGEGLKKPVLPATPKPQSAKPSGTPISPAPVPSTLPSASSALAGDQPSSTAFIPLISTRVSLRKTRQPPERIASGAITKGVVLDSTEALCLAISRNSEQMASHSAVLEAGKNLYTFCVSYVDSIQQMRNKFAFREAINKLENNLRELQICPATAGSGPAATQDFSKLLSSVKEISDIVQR
Mitogen-activated protein kinase 1 (Homo sapiens), sequence (P28482 whole entry): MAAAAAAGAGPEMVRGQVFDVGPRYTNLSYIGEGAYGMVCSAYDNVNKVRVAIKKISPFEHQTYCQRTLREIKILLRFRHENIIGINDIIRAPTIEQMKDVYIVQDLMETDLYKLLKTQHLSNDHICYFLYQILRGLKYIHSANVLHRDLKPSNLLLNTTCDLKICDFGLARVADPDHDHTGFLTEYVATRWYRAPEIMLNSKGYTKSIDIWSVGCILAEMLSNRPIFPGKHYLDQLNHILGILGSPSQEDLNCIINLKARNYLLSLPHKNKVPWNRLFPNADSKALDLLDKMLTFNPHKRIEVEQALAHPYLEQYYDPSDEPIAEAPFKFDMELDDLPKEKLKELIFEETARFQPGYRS

In the case of `CC#C[C@]1(O)CC[C@H]2[C@@H]3CCC4=CC(=O)CCC4=C3[C@@H](c3ccc(N(C)C)cc3)C[C@@]21C`, the ΔTm in assay [1] is 0.11 °C; in assay [2] it was -2.39 °C; in assay [3], -0.02 °C; in assay [4], 0.02 °C; in assay [5], -1.3 °C; in assay [6], -0.7 °C. Also, the ΔTm in assay [7] was -1.55 °C; in assay [8], -0.92 °C.
Take `O=C(NO)c1cnc(NC2(c3ccccc3)CC2)nc1`: the ΔTm in assay [1] was -0.47 °C; in assay [2], -1.48 °C; in assay [3] it was 0.47 °C; in assay [4], 0.23 °C; in assay [5], -0.05 °C; in assay [6] it was -0.3 °C. The thermal shift (ΔTm) in assay [7] is -0.41 °C; in assay [8], -1.75 °C.
Consider `CCC(CC)(NC(=O)C(C)C)C(=O)N[C@@H](CCCNC(=N)N)C(=O)NC1(C(=O)NC(c2ccc(F)cc2)c2ccc(F)cc2)CCCC1`, for which the ΔTm in assay [1] is 0.63 °C; in assay [2] it was -1.92 °C; in assay [3], -0.27 °C; in assay [4] it was 0.35 °C; in assay [5] it was -0.5 °C; in assay [6] it was -0.02 °C. Besides, the ΔTm in assay [7] was -0.05 °C; in assay [8], -1.17 °C.
Turning to `CNCCC(Oc1ccccc1OC)c1ccccc1` (stereo unspecified), the ΔTm is 0.01 °C in assay [1]; -1.45 °C in assay [2]; -0.03 °C in assay [3]; -0.42 °C in assay [4]; -0.93 °C in assay [5]; 0.05 °C in assay [6]. The ΔTm in assay [7] is -1.7 °C; in assay [8], 0.03 °C.
As to `O=c1[nH]c(Oc2cnn(Cc3ccccc3)c2)nc2cnccc12`, the ΔTm is 0.64 °C in assay [1]; -2.42 °C in assay [2]; 0.14 °C in assay [3]; -0.09 °C in assay [4]; 0.35 °C in assay [5]; 0.33 °C in assay [6]. For the same molecule, the ΔTm is -1.07 °C in assay [7] and 0.34 °C in assay [8].
On to `CN1CC(=O)N2[C@H](c3ccc4c(c3)OCO4)c3[nH]c4ccccc4c3C[C@@H]2C1=O`, for which the ΔTm in assay [1] is 0.48 °C; in assay [2], -3.03 °C; in assay [3] it was -0.06 °C; in assay [4], 0.06 °C; in assay [5], -0.13 °C; in assay [6] it was 0.16 °C. Besides, the ΔTm is -2.46 °C in assay [7] and -0.6 °C in assay [8].
For the molecule `Cc1sc(C(=O)c2cncnc2N[C@@H]2C[C@H](COS(N)(=O)=O)[C@@H](O)C2)cc1[C@@H]1NCCc2ccc(Cl)cc21`, the ΔTm in assay [1] is 0.03 °C; in assay [2], -0.2 °C; in assay [3], -0.03 °C; in assay [4], -0.1 °C; in assay [5], -1.26 °C; in assay [6], 0.53 °C. Also, the ΔTm is -1.12 °C in assay [7] and 0.42 °C in assay [8].
Consider `O=C(N1CCCCC1c1ccccc1)n1cc(-c2ccc(-c3cccc(CO)c3)cc2)nn1` (stereo unspecified), for which the ΔTm in assay [1] was -2.74 °C; in assay [2], -2.31 °C; in assay [3], -2.39 °C; in assay [4], -10.5 °C; in assay [5] it was -1.86 °C; in assay [6], -9.96 °C. The ΔTm in assay [7] is -5.38 °C; in assay [8] it was 2.17 °C.
With `O=C(NCC(=O)N1CCCCC1)Nc1ccc2nnsc2c1`, the ΔTm in assay [1] is 0.46 °C; in assay [2], -0.58 °C; in assay [3], 0.28 °C; in assay [4], 0.06 °C; in assay [5], 0.23 °C; in assay [6] it was -0.52 °C. Further, the ΔTm in assay [7] was -0.71 °C; in assay [8], 0.08 °C.
Regarding `COc1ccc(CC[C@H]2CCC[C@@H](CCc3ccc(OC)cc3)N2C[C@@H](O)CO)cc1`, the ΔTm in assay [1] was 0.7 °C; in assay [2], -3.11 °C; in assay [3] it was 0.11 °C; in assay [4] it was -0.1 °C; in assay [5] it was -0.21 °C; in assay [6], 0.31 °C. In addition, the ΔTm was -2.3 °C in assay [7] and -0.71 °C in assay [8].
On to `Cn1cc(C(=O)Nc2ccc([C@@H]3C[C@H]3NCC3CC3)cc2)cn1`, for which the ΔTm in assay [1] is 0.52 °C; in assay [2], -3.07 °C; in assay [3] it was 0.01 °C; in assay [4], -0.16 °C; in assay [5], -0.77 °C; in assay [6], 0.06 °C. The values for the ΔTm in assay [7] and in assay [8] were -2.24 °C and 0.47 °C, respectively.
Regarding `C[C@H](Nc1nc2c(cnn2C2CCCC2)c(=O)[nH]1)c1ccc(Cl)cc1`, the ΔTm in assay [1] is -2.54 °C; in assay [2] it was -1.24 °C; in assay [3], -1 °C; in assay [4] it was 0.11 °C; in assay [5] it was -1.9 °C; in assay [6], -7.46 °C. Further, the ΔTm was -6.85 °C in assay [7] and 0.56 °C in assay [8].
